Hits are enriched below; roughly 1.7% of the tested compounds scored in any of these assays.
eIF4H FP inh – human eIF4H binding inhibitors, primary screen, translation initiation inhibitor project, biochemical, uHTS, fluorescence polarization | Eukaryotic translation initiation factor 4H (Homo sapiens), Q15056 | eIF4H fluorescence polarization binding assay | 290,000 compounds, 0.94% hits | inhibition, % at 35 µM;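 further: calls also rest on retests at 20 µM and on dose response follow-up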
EBV gp42 inh – Epstein-Barr virus gp42 inhibitors, primary screen, biochemical, uHTS, fluorescence polarization; Glycoprotein 42 (Epstein-Barr virus (strain AG876)), Q1HVG2; Fluorescence polarization binding assay, mP read-out; inhibition, % (tested at 21.74 µM); 220,000 compounds, 0.42% hits; AID 1085, 2008; in the data active means inhibition above about 50%
PABP1 MLLE inh – inhibitors of PABP1 MLLE–PAM2 peptide binding, primary screen, biochemical, fluorescence polarization, FITC-PAM2, GST-MLLE | inhibition, % at 20 µM | 360,000 compounds, 0.36% hits | AID 588489, 2011; in the data active means inhibition above about 35%, passing the limit was not always enough;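 further: plate controls were DMSO wells with GST-MLLE for no effect and wells lacking GST-MLLE protein for full effect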
Target sequence (P11940 whole entry, looked up): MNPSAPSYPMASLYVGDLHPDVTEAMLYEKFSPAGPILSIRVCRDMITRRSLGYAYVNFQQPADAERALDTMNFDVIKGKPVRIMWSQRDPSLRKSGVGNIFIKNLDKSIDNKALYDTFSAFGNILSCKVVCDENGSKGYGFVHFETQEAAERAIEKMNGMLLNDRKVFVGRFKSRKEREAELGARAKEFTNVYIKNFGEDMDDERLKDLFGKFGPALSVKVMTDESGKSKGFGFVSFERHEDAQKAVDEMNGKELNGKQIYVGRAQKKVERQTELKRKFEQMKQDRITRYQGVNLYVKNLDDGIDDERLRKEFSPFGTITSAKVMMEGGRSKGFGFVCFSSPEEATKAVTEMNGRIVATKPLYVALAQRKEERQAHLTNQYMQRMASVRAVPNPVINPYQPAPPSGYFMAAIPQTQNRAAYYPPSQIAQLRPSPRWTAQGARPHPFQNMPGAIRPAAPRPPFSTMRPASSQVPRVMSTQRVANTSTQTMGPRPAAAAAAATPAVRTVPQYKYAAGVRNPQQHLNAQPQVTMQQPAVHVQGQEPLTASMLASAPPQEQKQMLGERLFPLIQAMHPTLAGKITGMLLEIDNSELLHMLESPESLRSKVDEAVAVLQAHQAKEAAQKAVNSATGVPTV
eIF4E-4G inh – eIF4E–eIF4G protein interaction inhibitors, primary screen, biochemical, uHTS, TR-FRET, eIF4GI fragment | inhibition, % at 21.7 µM | Eukaryotic translation initiation factor 4E (Mus musculus) + Eukaryotic translation … | TR-FRET eIF4E-eIF4GI(517-606) binding, 2 h | 220,000 compounds, 0.37% hits;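 active means inhibition above about 30%, limit read from the data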;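 further: 0% = full FRET control wells and 100% = background wells lacking eIF4GI fragment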
PABP polyA inh – PABP poly(A) RNA binding inhibitors, primary screen, biochemical, fluorescence polarization, uHTS; Polyadenylate-binding protein 1 (Homo sapiens), P11940; calls only at 35 µM; 290,000 compounds, 1% hits; AID 2014, 2009;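 further: calls also rest on retests at 20 µM and on dose response follow-up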
* marks the source's active call; other numbers are inactive results; i = inactive; ? = inconclusive; nt = no result shown; + = active, no number; [ ] = another dose, or the depositor's remark. Unless noted, how the calls were made is not given here.

SMILES	eIF4H FP inh	EBV gp42 inh	PABP1 MLLE inh	eIF4E-4G inh	PABP polyA inh
O=C(COC(=O)C1CC2C=CC1C2)Nc1c(Br)cc([N+](=O)[O-])cc1Br (configuration not stated)	nt	nt	9.4	nt	nt
O=Cc1c(N2CCN(CCO)CC2)nc2ccccn2c1=O	?	nt	47.1*	nt	?
O=C(NCCOc1cccc2cccnc12)c1cccs1	+	4.5	16.9	-1.7	+
C[n+]1cccc(C2C(C#N)=C(N)Oc3c2ccc2ccccc32)c1 (configuration not stated)	32.5	14.9	-62.6	2.8	+
O=C(COc1ccc(-c2ccccc2)cc1)N1CCN(C(=O)c2cccnc2)CC1	1.2	-6.3	-12.3	-11.1	i
O=C(O)c1ccccc1SC1CC(=O)N(c2ccc3c(c2)OCO3)C1=O (configuration not stated)	33.1	-2.9	37.6*	7.5	i
COc1ccccc1NS(=O)(=O)c1ccc(O)c(NC(=S)NCC2CCCO2)c1 (configuration not stated)	-0.2	8.4	40.1*	-2.6	i
CN(C1CCCCC1)S(=O)(=O)c1ccc(=S)[nH]c1	nt	nt	58.3*	nt	nt
COC(=O)[C@]1(C)N[C@H](CN(C)S(=O)(=O)c2ccc(OC(F)(F)F)cc2)[C@@H]2C(=O)N(C)C(=O)[C@@H]21	nt	nt	2.5	nt	nt
C[C@H](CO)N1C[C@H](C)[C@@H](CN(C)Cc2ccncc2)Oc2c(NS(=O)(=O)c3cccs3)cccc2C1=O	nt	nt	-1.2	nt	nt
O=C(O)CN1C(=O)C2C3CC(C2C1=O)C1C(c2ccc(Cl)cc2)c2sc(=O)[nH]c2SC31 (configuration not stated)	24.7	-17.8	19.8	-0.6	i
CCOc1ccccc1C(=O)N1CCN=C1SCc1cccnc1	-5.3	7.5	40.1*	7.0	i
COc1ccc(C(N)CCc2ccco2)cc1 (configuration not stated)	50.2*	-12.8	-34.7	-0.7	+
COCCN(C(=O)Nc1ccccc1OC)c1nc2ccccc2s1	1.5	nt	3.2	nt	i
NC(=O)c1ccc(NC(=O)COc2ccc(-n3cnnn3)cc2)cc1	nt	nt	-29.2	nt	nt
CC(=O)Nc1ccc(S(=O)(=O)NNC(=O)COc2cccc(C)c2)cc1	-6.1	-55.5	30.7	33.2*[fluorescence artefact?]	i
COC(=O)C1=C[C@@H](C(=O)OC)[C@@H]2C3=C(C(=O)[C@]2(C)NC(=O)c2ccccc2)[C@H](C)n2c(=O)n(-c4ccccc4)c(=O)n2[C@@H]3C1	nt	nt	13.1	nt	nt
COC(=O)c1ccc(OC(=O)c2ccc(OC)cc2)c(OC)c1	53.0*	20.1	15.9	2.2	+
CC1(C(=O)NS(=O)(=O)Cc2cccc(Cl)c2)CCN1C(=O)Cc1cccs1 (configuration not stated)	nt	nt	10.1	nt	nt
O=S(=O)(NC(=S)NC1CCCCC1)c1ccccc1	-1.1	-3.9	37.4*	-2.9	i
Cc1ccc2nc(C(C)(C)C)c(Cc3cccc(Cl)c3)n2c1	nt	nt	-10.7	nt	nt
Cc1ccc(-c2ccc(/C=N/N3C(=O)C4C5C=CC(CC5)C4C3=O)o2)c([N+](=O)[O-])c1 (configuration not stated)	52.7*	8.2	18.5	-1.8	+
CC1CCCN(C(=O)c2ccc(NC(=O)CC3SC(N4CCCC4)=NC3=O)cc2)C1 (configuration not stated)	nt	nt	4.9	nt	nt
CCOC(=O)C1CCN(c2ccc(C(N)=O)cc2[N+](=O)[O-])CC1	-2.7	2.3	-1.6	-2.1	i
N#Cc1ccccc1CN1C(=O)S/C(=C/c2cccn2-c2ccc(C(=O)O)cc2)C1=O	76.7	-1.4	12.7	-4.3	i
COc1ccc(NC(=O)c2csc(Cc3ccccc3)n2)cc1	-3.6	22.6	-1.8	11.6	i
Cn1c(CNc2ccccc2O)nc2ccccc21	86.4*	7.0	2.1	-3.2	+
CCOC(=O)c1sc(=S)n(-c2ccccc2)c1SC	-10.1	-14.7	5.1	-9.3	i
